The record followed here is PubChem BioAssay (NCI).

A short description of assay [1]: NCI Yeast Anticancer Drug Screen. Data for the rad50 strain (AID 155).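 Note: 0% = growth of vehicle-only cultures of the same strain.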 The conditions noted are these: S. cerevisiae rad50 strain growth inhibition; at 50.0 µM; hits give high values. The method, boiled down: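 A DNA repair-deficient yeast mutant serves as the test organism; compound-induced growth inhibition is calculated against vehicle-treated cells.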
Assay [2] in a line: NCI Yeast Anticancer Drug Screen. Data for the mec2-1 strain (AID 157). The conditions noted are these: S. cerevisiae mec2-1 strain, at 50.0 µM, hits give high values. The method, boiled down: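 Growth inhibition is read against vehicle-treated controls after compound exposure of the mec2-1 yeast strain, which is defective in DNA damage repair or cell cycle control.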
Assay [3] in a line: NCI Yeast Anticancer Drug Screen. Data for the sgs1 mgt1 strain (AID 161).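 Note: 0% = growth of cultures given vehicle only.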 The note with it: S. cerevisiae sgs1 mgt1 strain, at 50.0 µM, hits give high values. The method, boiled down:
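Percent growth inhibition was derived by comparing compound-exposed mutant yeast with vehicle-exposed cultures. The strain carries alterations in DNA damage repair.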

Assay [4] is described as follows: NCI Yeast Anticancer Drug Screen. Data for the cln2 rad14 strain (AID 165).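 Note: 0% = growth equal to vehicle treated cultures.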 The note with it: S. cerevisiae cln2 rad14 strain, at 50.0 µM, hits give high values. The method, boiled down: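 Growth inhibition, relative to vehicle-treated controls, is the read-out. The test organism is a yeast strain with defined genetic alterations, cln2 rad14.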
Assay [5] can be described thus: NCI Yeast Anticancer Drug Screen. Data for the bub3 strain (AID 167). The conditions noted are these: S. cerevisiae bub3 mutant strain, at 50.0 µM, hits give high values. The method, boiled down: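 Inhibition values come from growth of compound-treated mutant yeast normalised to vehicle-treated controls.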
Assay [6] in a line: NCI Yeast Anticancer Drug Screen. Data for the mlh1 rad18 strain (AID 175). The note with it: S. cerevisiae mlh1 rad18 strain growth inhibition; at 50.0 µM; hits give high values. In short, it runs like this: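 Cells of a genetically altered yeast strain, deficient in DNA damage repair, were treated with compound. Their growth was then compared with that of vehicle-treated cultures to give inhibition.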

About 79,000 compounds went through this panel and 15% of them were active in at least one assay; those are over-represented in the sample as a whole. Unmarked numbers belong to inactive results. Calls of active or inactive are those of the source. Cut-off read from the data, not from the text of the source: active = growth inhibition above about 70%; inactive = the rest.

Turning to `CCCCNC(C(=O)c1ccccc1)c1ccccc1` (stereo not given), the growth inhibition in assay [1] is 4.85%; in assay [2] it was 17.1%; in assay [3] it was 0.45%; in assay [4], -16.6%; in assay [5], 13.9%; in assay [6] it was 26.4%.

On to `CC(=O)Oc1cc2c(c3ccc4ccccc4c13)CCc1ccccc1-2`, for which the growth inhibition was 11.8% in assay [1]; -11.7% in assay [2]; 10.1% in assay [3]; 10.2% in assay [4]; 0.1% in assay [5]; 4.9% in assay [6].

For the compound `CCOC(=O)C1=C(NC(C)(C)C)OC/C1=N\NC(=O)Cc1ccccc1`, the growth inhibition is 42.8% in assay [1]; -3.6% in assay [2]; 21.2% in assay [3]; 16.6% in assay [4]; 26.2% in assay [5]; 28.1% in assay [6].

With `COc1cc2oc(-c3ccc(O)cc3)c(OC3OC(C)C(O)C(O)C3O)c(=O)c2c(O)c1OC` (stereo not given), the growth inhibition in assay [1] is 0.45%; in assay [2] it was -13.8%; in assay [3], -15.6%; in assay [4], 9.4%; in assay [5] it was -7.95%; in assay [6], -74.6%.

`N#Cc1c(O)c(-c2ccccc2)c(=O)n2c1[nH]c1ccccc12`: the growth inhibition in assay [1] was -11.7%; in assay [2], -9.9%; in assay [3], -13.6%; in assay [4] it was 14.9%; in assay [5] it was 2.6%; in assay [6], -12.3%.

In the case of `O=C(CN1CCC(O)(c2ccccc2)CC1)N1CCN(/C=C/c2ccccc2)CC1`, the growth inhibition in assay [1] was -4%; in assay [2], -0.45%; in assay [3], -3.75%; in assay [4], -10.6%; in assay [5] it was -0.1%; in assay [6], 10.8%.

`O=c1[nH]cc(C2OCC(O)C(O)C2O)c(=O)[nH]1` (stereo not given): the growth inhibition was 1.45% in assay [1]; -14.4% in assay [2]; 0.5% in assay [3]; 1.95% in assay [4]; -19.1% in assay [5]; -32.5% in assay [6].

Regarding `COC(=O)CCSCC(N)C(=O)O` (stereo not given), the growth inhibition in assay [1] was 1.3%; in assay [2] it was -2.95%; in assay [3], -13.3%; in assay [4], -39.5%; in assay [5], -0.95%; in assay [6], -18.4%.

As for `CSc1nc(SC)c2c(C(N)=S)[nH]nc2n1`, the growth inhibition in assay [1] is 23.3%; in assay [2] it was 20.9%; in assay [3] it was 47%; in assay [4], 19.7%; in assay [5] it was 18.6%; in assay [6] it was 23.6%.

As for `CC(=O)c1ccccc1C(=O)O`, the growth inhibition was 6.05% in assay [1]; 7.45% in assay [2]; -6.65% in assay [3]; 7.6% in assay [4]; 6.25% in assay [5]; -9.55% in assay [6].

For `CC(O)c1cccc(NC(=O)Nc2ccc(Cl)c(Cl)c2)c1` (stereo not given), the growth inhibition in assay [1] is 12%; in assay [2], 83.4% (active); in assay [3], 70%; in assay [4], 1.15%; in assay [5], 43.8%; in assay [6], 54.5%.

For the compound `COC1OCC(OS(C)(=O)=O)C(OS(C)(=O)=O)C1OS(C)(=O)=O` (stereo not given), the growth inhibition was -22.5% in assay [1]; -6.1% in assay [2]; -26.1% in assay [3]; -55.2% in assay [4]; -1% in assay [5]; -2.85% in assay [6].

With `Cc1c(C(=O)O)sc2ccc([N+](=O)[O-])cc12`, the growth inhibition in assay [1] is -8.15%; in assay [2] it was 2.5%; in assay [3] it was -9.35%; in assay [4], -46.5%; in assay [5] it was -13.3%; in assay [6], -0.6%.

As for `CCN(CC)CCOc1ccc(C)c2c1C(=O)CC2`, the growth inhibition is -27.6% in assay [1]; -9.2% in assay [2]; -8.45% in assay [3]; -8.7% in assay [4]; 21.4% in assay [5]; -23.6% in assay [6].

Take `O=C1C2=C(Nc3ccccc3N2)OC1c1ccccc1Cl` (stereo not given): the growth inhibition in assay [1] is -0.95%; in assay [2], -11.7%; in assay [3], -22.1%; in assay [4], 6.7%; in assay [5], -21.8%; in assay [6], 4%.

Regarding `Cc1cc(Cl)c2ccc(Cl)c(C)c2n1`, the growth inhibition in assay [1] is 6.65%; in assay [2] it was -8.55%; in assay [3], 3.65%; in assay [4], -11.1%; in assay [5] it was 5.4%; in assay [6], 0.15%.

As to `Cc1ccc(S(=O)(=O)NCCC(=O)O)cc1`, the growth inhibition was -1.75% in assay [1]; -11.1% in assay [2]; -9.65% in assay [3]; -9.3% in assay [4]; -3.3% in assay [5]; -4.85% in assay [6].

`CC(=O)C1(C)OC(c2ccccc2)=NC1=S` (stereo not given): the growth inhibition was 7.4% in assay [1]; 14.3% in assay [2]; 7.55% in assay [3]; 14.9% in assay [4]; -5.1% in assay [5]; 9.35% in assay [6].

In the case of `COc1ccc(NS(=O)c2cccc(C)c2)cc1` (stereo not given), the growth inhibition in assay [1] was -8.05%; in assay [2], -11.1%; in assay [3], -16.1%; in assay [4] it was -18.3%; in assay [5], -3.1%; in assay [6], 9.4%.

Consider `O=C(/N=C1\N=Nc2nc(C(C(=O)c3cccc([N+](=O)[O-])c3Cl)c3nc4n(c3O)/C(=N/C(=O)Nc3ccc(Cl)cc3)N=N4)c(O)n21)Nc1ccc(Cl)cc1` (stereo not given), for which the growth inhibition in assay [1] is 9.35%; in assay [2], -8.2%; in assay [3], 5.25%; in assay [4], -6.65%; in assay [5] it was 0.7%; in assay [6] it was 7.1%.
